The structures appear in SMILES notation. Several values for one entry are separate records, joined by “and”; a condition that tells them apart may be missing. Equal values may be shown once. Results filed as inconclusive are left out. More than one record can exist for a structure, and the calls need not agree. Activity calls are given as the source filed them. Unless noted, calls come from the whole dose curve; as a rule, active = well fitted curve in the direction sought with a large enough effect in the repeat runs; inconclusive = weak or mixed curves; inactive = no such curve, though single readings can be large; an effect the other way counts as inactive or inconclusive.

Test [1] is described as follows: A CellTox Green Cytotoxicity Assay to monitor cytotoxicity in HepG2 cells - 0 hour (AID 1224882). Note: nearly all actives have a fitted effect of over 35% in size. The method in brief: (§1)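 Fluorescent DNA-binding dye, 600 HepG2 cells/well, 5 h preincubation then compound in DMSO; same plates read at 0–40 h, 37 C.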
A short description of test [2]: A CellTox Green Cytotoxicity Assay to monitor cytotoxicity in HepG2 cells - 32 hour (AID 1224883). Note: nearly all actives have a fitted effect of over 50% in size. Note: potency is the fitted concentration of half-maximal effect. The method in brief: as §1
A short description of test [3]: A CellTox Green Cytotoxicity Assay to monitor cytotoxicity in HEK293 cells - 8 hour (AID 1224884). Note: nearly all actives have a fitted effect of over 35% in size. Note: potency is the fitted concentration of half-maximal effect. The method, boiled down:
(§2)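 Homogeneous no-lysis format: HEK293 cell suspension mixed with CellTox Green reagent, seeded, incubated 5 h at 37 C/5% CO2, then dosed by pintool with compound in DMSO.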

Test [4] in a line: qHTS RealTime-Glo MT Cell Viability Assay in HepG2 cells - 16 hour (AID 1224885). Note: nearly all actives have a fitted effect of over 50% in size. Note: potency is the fitted concentration of half-maximal effect. The method in brief:
(§3)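 Viability was tracked continuously by NanoLuc luminescence from prosubstrate reduced by living HepG2 cells, at successive time points over 40 h of compound exposure. Cells with reagent were preincubated 5 h at 37 °C before compound addition.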
Background: qHTS replaces the single test concentration by a dilution series.

Test [5] in a line: qHTS RealTime-Glo MT Cell Viability Assay in HEK293 cells - 24 hour (AID 1224886). Note: nearly all actives have a fitted effect of over 50% in size. Note: potency is the fitted concentration of half-maximal effect. The method, boiled down:
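Viability tracked continuously by luminescence as live cells reduce a prosubstrate for NanoLuc; HEK293 cells preincubated 5 h, compound-treated at 37 C, and read at 0, 8, 16, 24, 32 and 40 h.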

Test [6] is described as follows: qHTS RealTime-Glo MT Cell Viability Assay in HEK293 cells - 8 hour (AID 1224887). Note: nearly all actives have a fitted effect of over 50% in size. Note: potency is the fitted concentration of half-maximal effect. The method in brief:
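Measured as luminescence from the same continuously cultured HEK293 wells at successive time points (0, 8, 16, 24, 32, 40 h) after compound addition. Reagent present from seeding; dosing at 5 h; incubation 37 C.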

Test [7] is described as follows: qHTS RealTime-Glo MT Cell Viability Assay in HepG2 cells - 0 hour (AID 1224889). Note: nearly all actives have a fitted effect of over 50% in size. The method, boiled down:
as §3

The nature of test [8]: A CellTox Green Cytotoxicity Assay to monitor cytotoxicity in HepG2 cells - 8 hour (AID 1224890). Note: nearly all actives have a fitted effect of over 45% in size. Note: potency is the fitted concentration of half-maximal effect. The method, boiled down:
as §1

Test [9] in a line: qHTS assay to identify small molecule antagonists of the estrogen receptor alpha (ER-alpha) signaling pathway using the BG1 cell line in the presence of 0.1 nM 17-beta-estradiol - cell viability counter screen (AID 1259241). Note: nearly all actives have a fitted effect of over 40% in size. Note: potency is the fitted concentration of half-maximal effect. The method, boiled down: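 Cytotoxicity counter-screen: live-cell protease activity measured by fluorescence (30 min reagent step) in the same wells. Cells were VM7Luc4E2 with endogenous ER-alpha and ERE-driven luciferase, treated 22 hr at 37C alongside 0.1 nM 17beta-estradiol final.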

Test [10] is described as follows: qHTS assay to identify small molecule antagonists of the androgen receptor (AR) signaling pathway using the MDA cell line in the presence of 0.5 nM R1881 - cell viability counter screen (AID 1259242). Note: nearly all actives have a fitted effect of over 45% in size. Note: potency is the fitted concentration of half-maximal effect. The method in brief: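 Human breast carcinoma MDA-kb2 cells, cultured without CO2, receive compounds alongside 0.5 nM (final) R1881 agonist. After 16 hr at 37C, viability is taken as live-cell protease signal.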

Test [11] in a line: qHTS assay to identify small molecule phospholipidosis (PLD) inducers (AID 1259344; active = well fitted curve in the direction sought with a large enough effect; an effect the other way counts as inactive or inconclusive). The method, boiled down:
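Read-out is LipidTOX Red fluorescence (ex 595/em 615) imaged in HepG2 cells after 24 h compound exposure at 37 C, with Hoechst nuclear counterstain (ex 352/em 461) allowing per-cell normalisation.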

Test [12] can be described thus: qHTS assay to identify small molecule HDAC inhibitors (AID 1259364).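 Note: wild-type HCT-116 cells with endogenous class I/II HDAC activity; top concentration of the series differs between compounds; nearly all actives have a fitted effect of over 45% in size.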 The method, boiled down: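 After a 2 hr compound incubation (37C, 5% CO2), HCT-116 cells seeded at 1,500/well the day before received HDAC-Glo reagent; signal read as luminescence after 30 min at room temperature.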
Test [13] is described as follows: qHTS assay to identify small molecule HDAC inhibitors - cell viability counter screen (AID 1259365). The method, boiled down:
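CellTiter-Glo luminescence (30 min, room temperature) reported viability after a 2 h compound exposure at 37 C. Cells: wild-type HCT-116, 1,500 per well, seeded the night before.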

Test [14] can be described thus: qHTS assay to identify small molecule agonists of the sonic hedgehog signaling (Shh) pathway - cell viability counter screen (AID 1259366). Note: nearly all actives have a fitted effect of over 50% in size. Note: potency is the fitted concentration of half-maximal effect. The method, boiled down: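 Cytotoxicity counter screen: CellTiter-Fluor reagent added after 23 h compound exposure, then 1 h at 37C and fluorescence read. Cells were 3T3 Gli1-Luc, seeded 2,000 per well and dosed 4 h post-plating.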

Test [15] in a line: qHTS assay to identify small molecule antagonists of the sonic hedgehog signaling (Shh) pathway - cell viability counter screen (AID 1259367). Note: nearly all actives have a fitted effect of over 55% in size. The method in brief: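 Fluorescence read-out (CellTiter-Fluor, 1 hr at 37C) taken after 23 hr compound treatment of 3T3 Gli1-Luc cells stimulated with conditioned medium. Cells were seeded at 2,000 per well and pre-incubated 4 hr.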
Test [16] in a line: qHTS assay to identify small molecule agonists of the sonic hedgehog signaling (Shh) pathway (AID 1259368; calls by dose curve;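 note: NIH/3T3-derived 3T3Gli1-Luc cells carrying a stable Gli1-driven firefly luciferase reporter; series mostly up to about 92 µM; nearly all actives have a fitted effect of over 15% in size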). The method, boiled down:
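Stable NIH/3T3 Gli1-Luc reporter clone; 24 hr cpd exposure after a 4 hr settling period; luminescence endpoint.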

Test [17] is described as follows: qHTS assay to identify small molecule antagonists of the sonic hedgehog signaling (Shh) pathway (AID 1259369; calls by dose curve; note: nearly all actives have a fitted effect of over 45% in size; note: potency is the fitted concentration of half-maximal effect). The method, boiled down: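 Gli1 transcriptional reporter (firefly Luc) in NIH/3T3 background, conditioned-medium activated. 24hr exposure, luminescence endpoint.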
The nature of test [18]: A CellTox Green Cytotoxicity Assay to monitor cytotoxicity in HEK293 cells - 16 hour (AID 1224888). Note: nearly all actives have a fitted effect of over 35% in size. Note: potency is the fitted concentration of half-maximal effect. The method in brief: as §2
The target in test [19] is Estrogen receptor (Homo sapiens) (UniProt P03372). The experiment in a line: qHTS assay to identify small molecule antagonists of the estrogen receptor alpha (ER-alpha) signaling pathway using the BG1 cell line in the presence of 0.1 nM 17-beta-estradiol (AID 1259244). Note: nearly all actives have a fitted effect of over 50% in size. Note: potency is the fitted concentration of half-maximal effect. The method, boiled down:
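Seeding of stripped-serum-adapted VM7Luc4E2 cells, 24 h attachment, compound transfer, then 0.1 nM final 17beta-estradiol; after 22 h incubation, ONE-Glo reagent and luminescence reading.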

Sequence of Estrogen receptor (Homo sapiens) (P03372 whole entry, looked up): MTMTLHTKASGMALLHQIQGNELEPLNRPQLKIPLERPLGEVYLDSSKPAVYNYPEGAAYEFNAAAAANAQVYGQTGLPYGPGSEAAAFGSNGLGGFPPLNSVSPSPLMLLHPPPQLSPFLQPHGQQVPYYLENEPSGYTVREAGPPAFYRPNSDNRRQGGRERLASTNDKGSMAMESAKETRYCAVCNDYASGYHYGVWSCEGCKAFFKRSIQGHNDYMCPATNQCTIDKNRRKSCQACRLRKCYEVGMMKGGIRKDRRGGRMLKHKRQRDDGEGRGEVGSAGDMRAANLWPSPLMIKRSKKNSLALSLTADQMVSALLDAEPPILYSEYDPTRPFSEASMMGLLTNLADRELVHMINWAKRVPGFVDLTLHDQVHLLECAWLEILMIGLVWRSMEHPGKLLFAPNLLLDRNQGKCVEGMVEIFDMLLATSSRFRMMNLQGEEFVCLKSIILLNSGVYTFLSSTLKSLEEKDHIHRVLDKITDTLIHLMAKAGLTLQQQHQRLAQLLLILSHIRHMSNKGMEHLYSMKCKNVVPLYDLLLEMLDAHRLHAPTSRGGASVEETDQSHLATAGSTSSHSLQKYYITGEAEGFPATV

As to `O=C1NC(=O)C(c2ccccc2)(c2ccccc2)N1`, the Potency entry in test [1], in test [4], in [5], in test [6], in test [7] and in test [9] was “inactive” throughout. Further, the Potency entry in test [10], in [11], in [12], in test [13], in test [14] and in [15] was “inactive” each time. In addition, in test [17], the Potency result was “inactive”. Besides, the Potency entry is “inactive and 21.3 µM (active)” in test [2]; “inactive and 21.3 µM (active)” in test [3]; “inactive and 23.9 µM (active)” in test [8]. For the same compound, the outcome in [16] was inactive.
Regarding `Cc1ncc([N+](=O)[O-])n1CCO`, the Potency result in test [2], in test [3], in [4], in test [5], in [6] and in [18] was “inactive” throughout. For the same compound, the Potency result in test [7], in test [8], in test [9], in test [10], in [19] and in [11] was “inactive” throughout. In addition, the Potency entry in test [12], in test [13], in [14], in test [15] and in test [17] was “inactive” in each case. Also, in [16], the outcome was inactive.
Take `CS(=O)(=O)OCCCCOS(C)(=O)=O`: the Potency result in test [2], in test [3], in [4], in test [5], in test [6] and in test [18] was “inactive” throughout. Further, the Potency entry in test [7], in [8], in [9], in test [10], in test [19] and in test [11] was “inactive” in each case. For the same compound, the Potency entry in test [12], in test [13], in test [14], in test [15] and in test [17] was “inactive” each time. In addition, in test [16], the call was inactive.
Consider `OC[C@H]1O[C@H](O[C@]2(CCl)O[C@H](CCl)[C@@H](O)[C@@H]2O)[C@H](O)[C@@H](O)[C@H]1Cl`, for which the Potency entry in test [1], in test [2], in test [3], in [4], in test [5] and in test [6] was “inactive” throughout. Also, the Potency result in test [18], in test [7], in test [8], in [9], in [10] and in test [12] was “inactive” in each case. Further, the Potency result in test [13], in [14], in test [15] and in test [17] was “inactive” throughout. Further, in test [16], the result was inactive.
Regarding `NC(=O)n1c(O)c(C(=O)c2cccs2)c2cc(Cl)ccc21`, the Potency result in test [1], in test [2], in test [3], in test [4], in test [5] and in test [6] was “inactive” throughout. For the same compound, the Potency result in [18], in test [8], in test [11], in test [12] and in [13] was “inactive” throughout. For the same compound, the Potency in test [9] is 16.8 µM (active); in test [19], 13.3 µM (active); in test [17], 10.6 µM (active). Besides, the compound was classed as inactive in [16].
As for `C1CCC(C(CC2CCCCN2)C2CCCCC2)CC1` (stereo not given), the Potency entry in test [1], in [9], in test [11], in test [12] and in test [13] was “inactive” each time. Further, the Potency was 5.35 µM (active) in test [2]; 26.8 µM (active) in test [3]; 8.49 µM (active) in test [4]; 16.9 µM (active) in test [5]; 23.9 µM (active) in [6]; 23.9 µM (active) in test [18]. Further, the Potency in test [8] was 23.9 µM (active); in [10], 26.6 µM (active); in [14], 13.3 µM (active). Besides, the compound was classed as inactive in test [16].

The values are drawn from PubChem BioAssay (Tox21).
